Measured values as given in ChEMBL document CHEMBL4513135, “CO-ADD screening of IQOG CSIS (Spain) compounds”.
Several values for one entry are separate records, joined by “and”; a condition that tells them apart may be missing. Identical values can stand only once. Potency and affinity values are given separately.

Key:
[1] = tested on: Staphylococcus aureus; conditions: Concentration 32 ug.mL-1, ASSAY_TEST Inhibition of Bacterial Growth, detection method Absorption (OD600), MEDIA CAMHB, plate type 384well, NBS, CORNING #3640, time 18 hr
[2] = tested on: Escherichia coli; conditions: Concentration 32 ug.mL-1, ASSAY_TEST Inhibition of Bacterial Growth, detection method Absorption (OD600), MEDIA CAMHB, plate type 384well, NBS, CORNING #3640, time 18 hr

Compound: CC(C)(C)OC(=O)Nc1ccc(Br)cn1
- Inhibition [1]: 40.42%
- Inhibition [2]: -0.9%

Compound: N#CC1(Br)C(=N)Oc2ccc3ccccc3c2C1c1cccc([N+](=O)[O-])c1 (stereo not given)
- Inhibition [1]: 22.75%
- Inhibition [2]: -22.9%

Compound: COc1ccc(C2c3c(nc4c(c3N)CCCC4)Oc3ccc4ccccc4c32)cc1OC (stereo not given)
- Inhibition [1]: 3.78%
- Inhibition [2]: 13.42%

Compound: COC1(N)Oc2ccc3ccccc3c2C(c2ccccc2)C1(Br)C#N (stereo not given)
- Inhibition [1]: 16.73%
- Inhibition [2]: 20.49%

Compound: COC(=O)C1(NC(=O)c2ccccc2)CC1c1ccccc1 (stereo not given)
- Inhibition [1]: 1.83%
- Inhibition [2]: -4.02%

Compound: Cl.Nc1c2c(nc3c1C(c1ccccc1)c1c(ccc4ccccc14)O3)CCCC2 (stereo not given)
- Inhibition [1]: 8.92%
- Inhibition [2]: 12.69%

Compound: CC#CCN(Cc1ccccc1)c1nc(N)c(C#N)c(-c2ccccc2)c1C#N
- Inhibition [1]: 17.54%
- Inhibition [2]: -2.98%

Compound: CN(C)c1nc(N)c(C#N)c(-c2ccccc2)c1C#N
- Inhibition [1]: 7.52%
- Inhibition [2]: 0.57%

Compound: Cc1nn(-c2ccccc2)c2ncn3nc(-c4ccccc4)nc3c12
- Inhibition [1]: 11.88%
- Inhibition [2]: 13.25%

Compound: Nc1c2c(nc3c1c1ccccc1n3Cc1ccccc1)CCCC2
- Inhibition [1]: 17.35%
- Inhibition [2]: -10.77%

Compound: CC1CC(=O)Nc2c1c(Cl)nc1nc3c(c(N)c21)CCCC3 (stereo not given)
- Inhibition [1]: 34.68%
- Inhibition [2]: -17.09%

Compound: Cc1cnc2ccc(Cl)cn12
- Inhibition [1]: 9.7%
- Inhibition [2]: 8.76%

Compound: C#CCN(C)Cc1cc2cc(OCc3ccc(OC)c4ncccc34)ccc2n1C
- Inhibition [1]: 3.95%
- Inhibition [2]: -18.67%

Compound: O=C1SC(SCc2ccccc2)=NC1=Cc1cccc(OCc2ccccc2)c1
- Inhibition [1]: -1.09%
- Inhibition [2]: 7.89%

Compound: O=Cc1c[nH]c2ccccc12 [3-FORMYLINDOLE]
- Inhibition [1]: 16.72%
- Inhibition [2]: 17.3%

Compound: Nc1c2c(nc3c1CC(c1c(Cl)cccc1Cl)C(=O)N3)CCCC2 (stereo not given)
- Inhibition [1]: 22.21%
- Inhibition [2]: 31.42%

Compound: Nc1c2c(nc3c1C(c1ccc([N+](=O)[O-])cc1)c1ccc4ccccc4c1O3)CCCC2 (stereo not given)
- Inhibition [1]: -9.37%
- Inhibition [2]: -12.22%

Compound: N#CC1=C(N)Oc2c(ccc3ccccc23)C1c1ccc(O)cc1 (stereo not given)
- Inhibition [1]: 21.57%
- Inhibition [2]: -18.15%

Compound: COc1cc(C2c3c(nc4c(c3N)CCC4)Oc3ccc4ccccc4c32)ccc1O (stereo not given)
- Inhibition [1]: 11.79%
- Inhibition [2]: 11.06%

Compound: N#Cc1c(N)nc(NCCCC2CCN(Cc3ccccc3)CC2)c(C#N)c1-c1ccccc1
- Inhibition [1]: 56.22%
- Inhibition [2]: -16.73%

Compound: Cn1ccnc1C1C2=C(CC(C)(C)CC2=O)Oc2nc3c(c(N)c21)CCCC3 (stereo not given)
- Inhibition [1]: 8.97%
- Inhibition [2]: -15.11%

Compound: C/C(Cc1ccccc1)=N\NC(=O)c1c[nH]c2ccccc12
- Inhibition [1]: 5.98%
- Inhibition [2]: 14.48%

Compound: C#CCN(C)c1nc(N(C)CC#C)c(C#N)cc1C#N
- Inhibition [1]: 20.85%
- Inhibition [2]: -13.82%

Compound: CC(C)C(=O)N/N=C/c1c[nH]c2ccccc12
- Inhibition [1]: 10.48%
- Inhibition [2]: 9.69%

Compound: O=C(N/N=C/c1ccc(Cl)cc1)c1cc2ccccc2[nH]1
- Inhibition [1]: 1.43%
- Inhibition [2]: 20.07%

Compound: N#CCC(=C(C#N)C#N)c1ccccc1
- Inhibition [1]: 11.65%
- Inhibition [2]: 4.41%

Compound: CNC(=O)NC1(C(=O)O)CC1c1ccccc1 (stereo not given)
- Inhibition [1]: 10.75%
- Inhibition [2]: 8.23%

Compound: N#CC1=C(N)Oc2ccc3ccccc3c2C1c1ccccc1[N+](=O)[O-] (stereo not given)
- Inhibition [1]: 40.78%
- Inhibition [2]: -6.45%

Compound: C=C1CN(Cc2ccccc2)c2c(C#N)c(-c3ccccc3)c(C#N)c(=N)n21
- Inhibition [1]: 44.91%
- Inhibition [2]: -0.81%

Compound: CCOC(=O)C1=C(C)Nc2nc3c(c(N)c2C1c1ccc([N+](=O)[O-])cc1)CCCC3.Cl (stereo not given)
- Inhibition [1]: 34.25%
- Inhibition [2]: -22.43%

Compound: CC(=O)CC(=O)N1[C@@H]2C[C@H]3CCC2(CS1(=O)=O)C3(C)C
- Inhibition [1]: 27.16%
- Inhibition [2]: 7.75%

Compound: CCOC(=O)C1=C(C)Oc2nc3c(c(N)c2C1c1ccccc1OC)CCC3 (stereo not given)
- Inhibition [1]: 12.13%
- Inhibition [2]: 5.78%

Compound: CC(=O)Oc1ccc(C=C2N=C(c3ccccc3)OC2=O)cc1
- Inhibition [1]: 10.97%
- Inhibition [2]: 17.49%

Compound: Cc1[nH]nc2c1C(c1cccc([N+](=O)[O-])c1)C(C#N)=C(N)O2 (stereo not given)
- Inhibition [1]: 7.57%
- Inhibition [2]: 4.04%

Compound: C#CCN(C)c1nc(NCCCC2CCN(Cc3ccccc3)CC2)c(C#N)cc1C#N
- Inhibition [1]: 1.12%
- Inhibition [2]: -10.35%

Compound: COc1ccc(C2c3c(ccc4ccccc34)OC(=N)C2(Br)C#N)cc1 (stereo not given)
- Inhibition [1]: 26.69%
- Inhibition [2]: -14.26%

Compound: CCOC(=O)c1c[nH]c2ccc(OCc3ccccc3)cc12
- Inhibition [1]: 5.22%
- Inhibition [2]: 6.31%

Compound: N#CC1(Br)C(=N)Oc2ccc3ccccc3c2C1c1ccccc1 (stereo not given)
- Inhibition ([1]; 32 ug/mL): 27.29% and 36.87%
- Inhibition ([2]; 32 ug/mL): -8.37% and -7.39%

Compound: CCOC(=O)c1cc2cc(OC)ccc2n1C
- Inhibition [1]: -7.5%
- Inhibition [2]: -9.48%

Compound: N#Cc1c(Cl)nc(Sc2ccccc2)c(C#N)c1-c1ccccc1
- Inhibition [1]: 3.48%
- Inhibition [2]: -17.27%

Compound: C/C(=N\NC(=O)c1cc2ccccc2n1Cc1ccccc1)C1CC1
- Inhibition [1]: 7.87%
- Inhibition [2]: 7.24%

Compound: N#CC1=C(N)NC(=O)CC1c1ccccc1 (stereo not given)
- Inhibition [1]: 34.44%
- Inhibition [2]: 4.14%

Compound: Cc1ccc(C2C(C#N)=C(N)Oc3c2ccc2ccccc32)cc1 (stereo not given)
- Inhibition [1]: -4.2%
- Inhibition [2]: -2.25%

Compound: O=C(NNC(Cc1ccccc1)Cc1ccccc1)c1cc2ccccc2[nH]1
- Inhibition [1]: -3.72%
- Inhibition [2]: -3.49%

Compound: O=C1SC(SCc2ccccc2)=NC1=Cc1ccccc1
- Inhibition [1]: 6.82%
- Inhibition [2]: 1.82%

Compound: N#Cc1c(-c2cccc([N+](=O)[O-])c2)c2ccc3ccccc3c2oc1=O
- Inhibition ([2]; 32 ug/mL): -5.38% and -17.97% and -15.63%

Compound: CCOC(N)=CC#N
- Inhibition [1]: -2.54%
- Inhibition [2]: 11.63%

Compound: Cc1ccc(-c2c(C#N)c(N)nc3c2S(=O)(=O)OC3(C)C)cc1
- Inhibition [1]: 9.98%
- Inhibition [2]: 6.38%

Compound: CNCc1cc2ccccc2n1C.Cl
- Inhibition [1]: 7.33%
- Inhibition [2]: 3.85%

Compound: CCOC(=O)C1=C(C)OC(N)=C(C#N)C1c1ccco1 (stereo not given)
- Inhibition [1]: 7.79%
- Inhibition [2]: -14.37%

Compound: C#CCN(C)Cc1cc2cc(OC)ccc2n1C
- Inhibition [1]: 33.86%
- Inhibition [2]: -8.2%

Compound: COc1ccc2cc(C3C(C(C)=O)=C(C)Oc4nc5c(c(N)c43)CCCCC5)c(Cl)nc2c1 (stereo not given)
- Inhibition [1]: 26.1%
- Inhibition [2]: 15.71%

Compound: Cn1cc(C=O)c2ccccc21
- Inhibition [1]: -0.04%
- Inhibition [2]: -4.32%

Compound: Cc1nn(-c2ccccc2)c2nc(C)n3nc(-c4ccccc4)nc3c12
- Inhibition [1]: 16.28%
- Inhibition [2]: 8.31%

Compound: C#CCNc1nc(Cl)c(C#N)c(-c2ccccc2)c1C#N
- Inhibition [1]: 4.06%
- Inhibition [2]: 10.8%

Compound: CN(C)c1ccc(C(=NNC(=O)c2cc3ccccc3[nH]2)c2ccc(N(C)C)cc2)cc1
- Inhibition [1]: -9.28%
- Inhibition [2]: -3.28%

Compound: CCOC(=O)/C(C#N)=C\c1ccc([N+](=O)[O-])cc1
- Inhibition [1]: 32.65%
- Inhibition [2]: 19.98%

Compound: CCOC(=O)C1=C(C)Oc2nc3c(c(N)c2C1c1nccn1C)CCCCC3 (stereo not given)
- Inhibition [1]: 10.64%
- Inhibition [2]: -6.7%

Compound: CCOc1nc(N)c(C#N)c(-c2ccccc2)c1C#N
- Inhibition [1]: 44.16%
- Inhibition [2]: -9.76%

Compound: Cl.Nc1c2c(nc3c1C(c1ccccc1)c1ccc4ccccc4c1O3)CCCC2 (stereo not given)
- Inhibition [1]: 23.84%
- Inhibition [2]: 6.79%

Compound: COc1ccccc1C1C(C#N)=C(N)Oc2[nH]nc(C)c21 (stereo not given)
- Inhibition [1]: 9.32%
- Inhibition [2]: 14.43%

Compound: Cl.ClCCCN1CCCC1
- Inhibition [1]: 23.18%
- Inhibition [2]: 5.15%

Compound: Nc1c2c(nc3c1C(c1c(Cl)cccc1Cl)c1ccc4ccccc4c1O3)CCCC2 (stereo not given)
- Inhibition [1]: 2.04%
- Inhibition [2]: 3.11%

Compound: COc1cccc(C2c3c(ccc4ccccc34)OC(=NBr)C2(Br)C#N)c1 (stereo not given)
- Inhibition [1]: 39.2%
- Inhibition [2]: -16.78%

Compound: COc1ccc(C2C(C#N)=C(N)Oc3c2ccc2ccccc32)cc1OC (stereo not given)
- Inhibition [2]: -16.13%

Compound: C#CCN(C)c1nc(N)c(C#N)cc1C#N
- Inhibition ([2]; 32 ug/mL): -6.57% and -4.54%

Compound: C#CCN1CCc2nc3nc(N4CCCC4)c(C#N)cc3c(N)c2C1
- Inhibition [1]: 24.32%
- Inhibition [2]: -2.2%

Compound: CCOC(=O)c1cc2cc(O)ccc2n1C(=O)OC(C)(C)C
- Inhibition [1]: 5.1%
- Inhibition [2]: 10.33%

Compound: CCOC(=O)c1c(C)nc2nc3c(c(N)c2c1-c1ccccc1OC)CCCCC3
- Inhibition [1]: 5.11%
- Inhibition [2]: -17.67%

Compound: COc1ccc(-c2cc(-c3cc4c(OC)ccc(OC)c4nc3Cl)cc(=O)[nH]2)cc1
- Inhibition [1]: 22.4%
- Inhibition [2]: -10.79%

Compound: C#CCN(C)Cc1cc2cc(O)ccc2n1C.Cl
- Inhibition [1]: 21.22%
- Inhibition [2]: -11.62%

Compound: CC(=O)NC(=Cc1ccccc1)C(=O)O
- Inhibition [1]: 13.69%
- Inhibition [2]: 10.22%

Compound: COc1cc(C2c3ccc4ccccc4c3Oc3nc4c(c(N)c32)CCCC4)ccc1O.Cl (stereo not given)
- Inhibition [1]: -4.49%
- Inhibition [2]: -1.18%

Compound: COC1=C(C#N)CCC(=O)N1
- Inhibition [1]: 33.45%
- Inhibition [2]: -6.96%

Compound: CC(=O)NC=C1C(=O)OC(C)(C)OC1=O
- Inhibition [1]: 14.96%
- Inhibition [2]: 11.61%

Compound: COc1cccc(C2c3c(ccc4ccccc34)OC(=N)C2(Br)C#N)c1 (stereo not given)
- Inhibition ([2]; 32 ug/mL): -22.74% and -4.85%

Compound: N#Cc1c(N)nc2c(c1-c1ccccc1)CN(Cc1ccccc1)CC2
- Inhibition [1]: 12.81%
- Inhibition [2]: 10.61%

Compound: O=C1SC(SCc2ccccc2)=NC1=Cc1ccc2c(c1)OCO2
- Inhibition [1]: 0.74%
- Inhibition [2]: 10.84%

Compound: CCOC(=O)C1=C(C)Oc2nc3c(c(N)c2C1c1nccn1C)CCC3 (stereo not given)
- Inhibition [1]: 6.58%
- Inhibition [2]: -22.18%

Compound: N#Cc1c(-c2ccccc2)c2ccc3ccccc3c2oc1=O
- Inhibition [1]: 33.43%
- Inhibition [2]: -8.95%

Compound: N#CC1=C(N)Oc2c(ccc3ccccc23)C1c1c(Cl)cccc1Cl (stereo not given)
- Inhibition [1]: 8.27%
- Inhibition [2]: 6.46%

Compound: O=C(O)c1c[nH]c2ccccc12
- Inhibition [1]: -3.47%
- Inhibition [2]: -2.29%
